# According to ChEMBL document CHEMBL3988442, “University of Dundee, Small-Polar-MMV Screening Library” (2021):
# Target: AMP-activated protein kinase, AMPK (Homo sapiens) (UniProt P54646+O43741+P54619+Q9UGJ0+Q9Y478+Q13131+Q9UGI9)
# Assay: AMP-dependent Kinase enzyme assay. An in vitro enzyme assay that detects ADP turnover that is directly proportional to AMPK activity. This uses naive AMPK that is activated during the assay with MK-8722
# Format: functional
# Design: scale not given: direction of the effect not stated beside the values
# Conditions: 30 µM
row,Structure (SMILES),Percent Effect [%]
1,COCCOc1ncccc1NCc1nc2ccccc2n1C,7.32
2,Cc1nc(-n2nc(-c3cccs3)cc2N)[nH]c(=O)c1C,-14.4
3,CCn1c(C2CCCN2Cc2noc(C(C)(C)C)n2)nc2ccccc21 (stereo not given),13.4
4,CC(C)N(C)S(=O)(=O)c1ccc2c(c1)CCN(C(=O)c1cnccn1)C2,0.361
5,COCC(=O)N1CCCC1(C(=O)N(C)C)c1cnccn1 (stereo not given),6.8
6,CCC(C(=O)NC1(COC)CCCC1)n1cccn1 (stereo not given),-12
7,CN(Cc1ccsc1)C(=O)c1nc(N2CCCCC2)ncc1Cl,0.035
8,COc1cccc(NC(=O)NCC2CCCN(C3CCOCC3)C2)c1 (stereo not given),6.25
9,CN(Cc1ccc(F)cc1F)Cc1cc2c(cc1Br)OCCO2,-3.85
10,CCn1cc(S(=O)(=O)NCc2ccnc(-n3ccnc3)c2)cn1,-0.563
11,CC1CN(C)CCN1C(=O)c1cccn1Cc1ccncc1 (stereo not given),1.97
12,O=C(NC1CCN(C2CC2)C1)c1cn(-c2ccc(F)cc2)nn1 (stereo not given),-3.53
13,CN(C)CCCC(=O)NC1CC(C)(C)Cc2nc(C(C)(C)C)ncc21 (stereo not given),8.49
14,Cc1nsc(C(=O)NCCc2ccc(F)cc2)n1,-2.41
15,c1cnc(Nc2ccc(C3CCCCN3Cc3ccncc3)cn2)nc1 (stereo not given),11.1
16,CNC(=O)NC(=O)CN1CCc2c(Br)ccc(F)c2C1,5.32
17,Cc1ccccc1S(=O)(=O)N(C)[C@@H]1CC[C@@H](n2ccnc2C)[C@@H]1O,-13.8
18,CN(C(=O)C1CCN(Cc2cnc3ccccn23)CC1)c1ccccc1,-0.957
19,C[C@@H]1CN(c2ccc(Cl)cn2)C[C@]1(C)O,-1.99
20,Cc1nc(NC(=O)C(C)N(C)Cc2ccc3c(c2)OCO3)sc1C (stereo not given),6

row,Structure (SMILES),Percent Effect [%]
1,CS(=O)(=O)c1ccc(Cl)c(NC(=O)NCCC2=CCCCC2)c1,3.49
2,Cc1ccc(C(=O)NCc2ccnc(C3CCCOC3)n2)s1 (stereo not given),7.88
3,CC(CNC(=O)c1cnc[nH]1)Oc1ccc(Cl)cc1 (stereo not given),4.75
4,O=C(O)c1ccccc1-c1ccc(CN2CC(c3ccncn3)C2)o1,11.8
5,CCCN1CCC(N2CCC(Cn3cc(CC(C)O)nn3)CC2)CC1 (stereo not given),-7.12
6,N[C@H]1CN(C(=O)c2ccc3[nH]c(=O)c(=O)[nH]c3c2)C[C@@H]1c1ccccc1,3.24
7,Cc1cc(C(=O)N2CC[C@H](N3CCN(C)CC3)[C@H](CCCO)C2)n(C)n1,10.5
8,CCC(CN1CCCC1)n1cncc1-c1cnn(-c2ccccc2)c1 (stereo not given),20
9,CCCN(CC(F)(F)F)S(=O)(=O)c1cc(C(N)=O)n(C)c1,-4.23
10,CN(C)CCN(Cc1ccc(C#N)cc1)C(=O)c1ccn(C)c(=O)c1,15.4
11,Cn1cc(CN(C(=O)c2ccc3ncsc3c2)C2CC2)cn1,10.2
12,Cc1nc(CN(C)c2nccc(C(F)(F)F)n2)cs1,5.48
13,CC(C)[C@@H]1CN(c2ccc(C(F)(F)F)cn2)C[C@H]1NS(C)(=O)=O,3.23
14,Clc1cc(NCc2ccncc2)nc2[nH]ccc12,-59.2
15,Cc1ccc(C(NC(=O)CCCN2CCCCC2)C(=O)O)cc1 (stereo not given),11.8
16,CC1CCCN(c2ncc(-c3ccccc3F)c(-c3nccn3C)n2)C1 (stereo not given),9.01
17,CC(O)CN1CCN(C(=O)CCOc2ccccc2F)CC1 (stereo not given),-1.3
18,COC1CCN(c2ccc(F)cc2CN(C)CC(N)=O)CC1,5.84
19,CSc1ccc(C(=O)C2CCCN(C(=O)CCn3cnnn3)C2)cc1 (stereo not given),10.2
20,CC(CC(=O)c1ccco1)NC(=O)c1ccon1 (stereo not given),9.56
